# Screens as filed in PubChem.
# Rows were chosen to be rich in hits. Some 3.8% of all compounds tested hit in one or more screens of this group.
# NLRP3 yeast inh – inhibitors of NALP3 inflammasome in yeast | Yeast reconstituted NLRP3/ASC/caspase-1, beta-gal luminescence, 24 h | inhibition, % at 10 µM | 330,000 tested, 0.39% active;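 active = inhibition of 50% or more; inactive = inhibition below 50%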;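 also: plate controls were induced DMSO wells for no effect and uninduced yeast grown without galactose for full effect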
# tim10-1 inh – tim10-1 yeast growth inhibition; AID 463190; 330,000 tested, 2.2% active; S. cerevisiae tim10-1 ts strain growth, BacTiter-Glo, 24 h; inhibition, % at 20 µM;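 active = inhibition of at least 40%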;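 also: mutant grown at 25 °C; 0% = DMSO wells with yeast and 100% = wells holding no yeast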
# tim23-1 inh – inhibits growth of tim23-1 mutant yeast; S. cerevisiae tim23-1 growth, BacTiter-Glo luminescence, 24 h; inhibition, % at 20 µM; 330,000 tested, 1.3% active;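 active = growth inhibition of the mutant yeast at or above 50%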;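 also: temperature-sensitive mutant grown at 25 °C; plate controls were DMSO-treated mutant yeast for no effect and medium wells lacking yeast for full effect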
# TIM10 inh – growth inhibitors of TIM10 yeast strain. 330,000 tested, 1.4% active. S. cerevisiae TIM10 strain growth, BacTiter-Glo luminescence, 24 h. AID 463195. inhibition, % at 10 µM;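 active = inhibition of 40% or more at the single tested concentration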;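 also: wild-type TIM10 isogenic control strain grown at permissive 25 °C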
# Yeast superoxide – yeast age-related superoxide inhibition as caloric restriction mimetic. S. cerevisiae aged cells, superoxide DHE fluorescence; hits give low values. superoxide response (% of plate mean), % at 10 µM. 330,000 tested, 0.18% active;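 active = superoxide response under a set limit, about three screen SD below normal, cut at about 65% in these data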;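 also: yeast aged for seven days with compound at 30 °C before DHE staining; 100% = average MFI of all compound-treated wells on the plate with controls excluded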
# Superoxide pick – confirmation of caloric restriction mimetics inhibiting yeast age-related superoxide; shares compounds with Yeast superoxide; 850 tested, 1% active; S. cerevisiae aging, superoxide DHE fluorescence; hits give low values; superoxide response (% of plate), % at 10 µM;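 active = superoxide signal below 65% of the plate average of sample wells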;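 also: cells aged with compound for 7 days at 30 degrees C before staining; 100% equals mean DHE fluorescence of all compound wells on the plate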
# DHE counter – counter-screen for compounds affecting DHE oxidation and fluorescence in yeast | shares compounds with Yeast superoxide | S. cerevisiae BY4741, flow cytometry; hits give low values | fluorescence response, % at 10 µM | 850 tested, under 10 active | AID 435000;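 active = fluorescence response below 15%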;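 also: percent of the mean fluorescence averaged over all compound wells on the plate; lower means stronger quenching of DHE signal or ROS scavenging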
# Active calls of the source: *; i = inactive; . = not tested or not shown.
SMILES,NLRP3 yeast inh,tim10-1 inh,tim23-1 inh,TIM10 inh,Yeast superoxide,Superoxide pick,DHE counter
COc1ccccc1-c1nnc(NC(=O)c2ccc(S(=O)(=O)N(C)CC3CCCO3)cc2)o1 (stereo unspecified),13,12,12,1,94,94,96
COc1cccc(NC(=O)CSc2nnc(-c3cccc(OC(C)C)c3)n2N)c1,8,21,21,5,90,i,101
Cc1c(NC(=O)c2ccc(-c3ccc([N+](=O)[O-])cc3Cl)o2)c(=O)n(-c2ccccc2)n1C,16,8,-21,11,105,.,.
O=C(O)CN1C(=O)/C(=C/C=C/c2ccccc2)SC1=S,3,23,17,6,126,.,.
CC(C)CCn1c2ccccc2c2cc(CC(N)=O)ccc21,34,14,37,10,113,103,96
O=C(O)c1cnn(-c2ccccc2)c1C(F)(F)F,8,-4,6,5,102,.,.
COc1ccc(S(=O)(=O)NC2(C(F)(F)F)NC(=O)N(CCc3ccc(OC)c(OC)c3)C2=O)cc1 (stereo unspecified),10,-12,0,6,94,.,.
CC(C)N(Cc1cc2ccccc2[nH]c1=O)C(=O)c1ccco1,10,1,1,4,104,.,.
Cc1ccc(O)c(CNc2cccc(C)n2)c1,45,-12,0,-3,.,.,.
O=C(OCn1nnc2ccccc2c1=O)c1ccc(S(=O)(=O)N2CCOCC2)cc1,-2,19,14,7,102,.,.
COc1ccc(C)cc1S(=O)(=O)Nc1cc(Cl)ccc1Cl,-8,15,35,9,91,92,97
COC(=O)c1ccc(NC(=O)C(=O)c2c[nH]c3ccccc23)cc1,29,12,12,-3,109,.,.
COc1ccc(-n2c(C)cc(C(=O)CN3CCC(C)CC3)c2C)cc1,17,3,7,-19,65*,104,89
C=CCn1c(SCC(=O)NC2CCCCC2)nnc1-c1ccc(OC)cc1,0,26,6,-20,57*,114,112
COc1ccc(S(=O)(=O)N2CCCCC2)cc1NC(=O)CCNC(=O)c1ccccc1Cl,17,-9,-5,11,95,.,.
O=C(CN1CCN(C(=O)C2CCCO2)CC1)Nc1ccc(Cl)c(Cl)c1 (stereo unspecified),16,3,23,7,105,.,.
CCCCC(=O)Nc1ccccc1CC,-18,17,12,8,106,.,.
COc1ccc(CC(=O)OCC(=O)Nc2cc(Cl)ccc2C)cc1,14,4,10,-3,63*,98,92
O=C(c1ccccc1F)N1CCN(c2ccccc2)CC1,-1,14,20,1,91,.,.
Cc1ccc(NC(=O)c2ccc(C)cc2)cc1,26,-16,7,-15,86,.,.
CNC(=O)c1ccc(Nc2nnc(-c3ccc(C)c(S(=O)(=O)NCC4CCCO4)c3)c3ccccc23)cc1 (stereo unspecified),1,20,34,-2,103,110,114
C=CCn1c(SCC(=O)Nc2cc(C)c(Cl)cc2OC)nnc1-c1ccco1,19,31,36,8,97,104,97
CC(C)c1ccc(/C=C/C(=O)NC(=S)Nc2ccc(CN3CCOCC3)cc2)cc1,27,38,18,24,61*,101,92
O=C(/C=C/c1ccccc1[N+](=O)[O-])NCc1ccccc1Cl,11,11,19,-9,64*,116,105
CCCC(=O)Nc1nc(C)c(-c2csc(Nc3ccccc3C)n2)s1,16,11,9,5,93,.,.
SMILES,NLRP3 yeast inh,tim10-1 inh,tim23-1 inh,TIM10 inh,Yeast superoxide,Superoxide pick,DHE counter
C=C[C@@H]1c2cc(C)ccc2N(S(=O)(=O)c2ccc(C)cc2)[C@H](c2ccccc2)C1(C#N)S(=O)(=O)c1ccccc1 (stereo partly specified),-31,17,18,14,83,.,.
O=C(Nc1ccc(Nc2ccccc2)cc1)c1ccc(Cl)cc1,23,-30,4,-8,105,.,.
CCOc1ncccc1C(=O)N1CCN(c2cc(Cl)ccc2C)CC1,7,21,1,7,106,90,112
CC(C)OC(=O)/C(C#N)=C\c1cccnc1,7,4,1,1,73,.,.
CCOc1ccc(N=Nc2c(=O)[nH]n3c(C)cc(C)nc23)cc1,6,25,-1,9,52*,100,110
O=C(Nc1ccc(N2CCN(C(=O)c3cccs3)CC2)cc1)c1ccco1,18,6,12,3,87,.,.
O=C(c1cc2ccccc2oc1=O)N(Cc1ccccc1F)C1CCS(=O)(=O)C1 (stereo unspecified),14,-5,-9,-2,95,.,.
COc1ccc(CNS(=O)(=O)c2ccc3oc(C(=O)O)c(C)c3c2)cc1,15,4,8,0,63*,100,121
O=S(=O)(c1ccc(NC(=S)N/N=C/c2ccc(Oc3ccccc3)cc2)cc1)N1CCOCC1,3,4,-2,-9,97,.,.
COCCOC(=O)C1=C(C)OC(N)=C(C#N)C1c1cc2cccc(C)c2nc1Cl (stereo unspecified),14,35,44,29,98,.,.
Cc1nn(Cc2c(Cl)cccc2Cl)c(C)c1N,4,14,4,-3,116,.,.
CC1CC(=O)N(CC(=O)Nc2ccc(F)cc2)c2ccccc2S1(=O)=O (stereo unspecified),7,28,20,5,122,.,.
Cc1ccccc1OCC(=O)OCn1nnc2ccccc2c1=O,11,18,27,-11,65*,109,102
Cc1cccc(OCCSc2nc3ncnc(N)c3[nH]2)c1,3,-4,-6,14,101,.,.
CNS(=O)(=O)c1cc(-c2nnc(Nc3ccc(NC(C)=O)cc3)c3ccccc23)ccc1C,-7,16,18,-9,51*,104,96
O=C(NNc1nc(=O)c2cccnc2s1)c1ccccc1O,3,-17,13,-7,50*,99,112
Cc1c(NS(=O)(=O)c2ccccc2)cc(Cl)c(O)c1C,-6,10,2,17,142,89,100
O=C(N=Nc1c(O)[nH]c2ccccc12)c1ccc2c(c1)OCO2,0,16,3,16,105,.,.
CN(NC1OC(=O)c2ccccc21)c1ccc(Cl)cc1[N+](=O)[O-] (stereo unspecified),16,5,13,-4,55*,83,111
CC1(C)C(=O)CC[C@@]2(C)[C@H]1CC[C@@]1(C)CC3=C(CC[C@@H]12)[C@@]1(C)CCC(=O)C(C)(C)[C@@H]1CC3,22,3,11,6,64*,95,100
CCOc1ncccc1C(=O)N1CCN(c2cccc(C)c2C)CC1,.,.,.,.,.,114,107
CCCNC(=O)/C(C#N)=C1\N=C(NC(=O)c2ccco2)c2ccccc21,15,10,28,28,80,.,.
